Laboratory results from the supplement of paper PMC10849652.
About 7,900 targets were measured; listed, in parts, are those with a hit and a random draw of the rest. About 0.6% of all pairs of compound and target were hits. A number with no mark means an inactive call.

Legend:
Assay in all cases: log2 fold change, soluble protein after heating vs DMSO (PISA); higher = thermal stabilisation; K562 cells, 10 uM, 30 min; active = over 0.2 and 3.5 SD of the protein, either way, in both replicates (recomputed)
[1] = compound: CS(=O)(=O)c1ccc(-c2cnc(N)c(C(=O)Nc3ccccc3)n2)cc1
Outline: (§1)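 K562 cells at 2×10^6 cells/mL were treated with 10 μM compound for 30 min. Aliquots were heated for 3 min across 48°C-58°C, pooled, and extracted in PBS with 0.5% NP-40 at 4°C; soluble protein was the supernatant after 21,000xg for 90 min. Soluble protein was quantified by TMTpro 16plex LC-MS/MS with channel sums equalised, and reported as log2 fold change in thermal stability against DMSO controls, with values from duplicates.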

crizotinib = compound: C[C@@H](Oc1cc(-c2cnn(C3CCNCC3)c2)cnc1N)c1c(Cl)ccc(F)c1Cl [crizotinib]
Outline: as §1

[2] = compound: C[C@@H]1COCCN1C2=NC(=NC(=C2)C3(CC3)S(=O)(=O)C)C4=C5C=CNC5=CC=C4
Outline: as §1

[3] = compound: C[C@H](C1=CC=C(C=C1)C(=O)NC2=C3C=CNC3=NC=C2)N
Outline: as §1

duvelisib = compound: C[C@H](Nc1ncnc2nc[nH]c12)c1cc2cccc(Cl)c2c(=O)n1-c1ccccc1 [duvelisib]
Outline: as §1

gandotinib = compound: Cc1cc(Nc2cc(CN3CCOCC3)c3nc(C)c(Cc4ccc(Cl)cc4F)n3n2)n[nH]1 [gandotinib]
Outline: as §1

tozasertib = compound: Cc1cc(Nc2cc(N3CCN(C)CC3)nc(Sc3ccc(NC(=O)C4CC4)cc3)n2)n[nH]1 [tozasertib]
Outline: as §1

[4] = compound: Cc1cc(SCc2sc(-c3ccc(C(F)(F)F)cc3)nc2C)ccc1OCC(=O)O
Outline: as §1

doramapimod = compound: Cc1ccc(-n2nc(C(C)(C)C)cc2NC(=O)Nc2ccc(OCCN3CCOCC3)c3ccccc23)cc1 [doramapimod]
Outline: as §1

ispinesib = compound: Cc1ccc(C(=O)N(CCCN)[C@@H](c2nc3cc(Cl)ccc3c(=O)n2Cc2ccccc2)C(C)C)cc1 [ispinesib]
Outline: as §1

bafetinib = compound: Cc1ccc(NC(=O)c2ccc(CN3CC[C@H](N(C)C)C3)c(C(F)(F)F)c2)cc1Nc1nccc(-c2cncnc2)n1 [bafetinib]
Outline: as §1

[5] = compound: Cc1cccc(CC(=O)N2CCc3c2ccc(-c2cn(C)c4ncnc(N)c24)c3F)n1
Outline: as §1

nilotinib = compound: Cc1cn(-c2cc(NC(=O)c3ccc(C)c(Nc4nccc(-c5cccnc5)n4)c3)cc(C(F)(F)F)c2)cn1 [nilotinib]
Outline: as §1

[6] = compound: Cc1nc(Nc2n[nH]c3c2CN(C(=O)N[C@H](CN(C)C)c2ccccc2)C3(C)C)c2sccc2n1
Outline: as §1

dasatinib = compound: Cc1nc(Nc2ncc(C(=O)Nc3c(C)cccc3Cl)s2)cc(N2CCN(CCO)CC2)n1 [dasatinib]
Outline: as §1

[7] = compound: Cc1ncc(-c2ccnc(Nc3ccc(S(C)(=O)=O)cc3)n2)n1C(C)C
Outline: as §1

[8] = compound: Cn1cc(-c2ccc3c(c2)CCN3C(=O)Cc2cccc(C(F)(F)F)c2)c2c(N)ncnc21
Outline: as §1

[9] = compound: Cn1cc(-c2ccc3nnc(C(F)(F)c4ccc5ncccc5c4)n3n2)cn1
Outline: as §1

tipifarnib = compound: Cn1cncc1[C@@](N)(c1ccc(Cl)cc1)c1ccc2c(c1)c(-c1cccc(Cl)c1)cc(=O)n2C [tipifarnib]
Outline: as §1

mubritinib = compound: FC(F)(F)c1ccc(/C=C/c2nc(COc3ccc(CCCCn4ccnn4)cc3)co2)cc1 [mubritinib]
Outline: as §1

Chain of UniProt P36507 (P36507 whole entry, looked up): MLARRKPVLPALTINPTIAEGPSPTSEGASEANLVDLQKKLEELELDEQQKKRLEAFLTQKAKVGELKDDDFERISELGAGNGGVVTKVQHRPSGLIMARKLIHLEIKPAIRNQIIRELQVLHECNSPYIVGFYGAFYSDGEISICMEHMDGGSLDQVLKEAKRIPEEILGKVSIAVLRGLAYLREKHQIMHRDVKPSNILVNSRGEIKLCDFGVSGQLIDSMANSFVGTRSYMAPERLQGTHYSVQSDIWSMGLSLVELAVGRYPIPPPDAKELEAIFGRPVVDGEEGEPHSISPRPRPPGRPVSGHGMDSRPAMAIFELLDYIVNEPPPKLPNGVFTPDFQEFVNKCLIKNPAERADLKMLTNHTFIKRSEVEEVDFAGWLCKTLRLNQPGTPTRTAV
Chain of UniProt Q9NVC6 (Q9NVC6 whole entry, looked up): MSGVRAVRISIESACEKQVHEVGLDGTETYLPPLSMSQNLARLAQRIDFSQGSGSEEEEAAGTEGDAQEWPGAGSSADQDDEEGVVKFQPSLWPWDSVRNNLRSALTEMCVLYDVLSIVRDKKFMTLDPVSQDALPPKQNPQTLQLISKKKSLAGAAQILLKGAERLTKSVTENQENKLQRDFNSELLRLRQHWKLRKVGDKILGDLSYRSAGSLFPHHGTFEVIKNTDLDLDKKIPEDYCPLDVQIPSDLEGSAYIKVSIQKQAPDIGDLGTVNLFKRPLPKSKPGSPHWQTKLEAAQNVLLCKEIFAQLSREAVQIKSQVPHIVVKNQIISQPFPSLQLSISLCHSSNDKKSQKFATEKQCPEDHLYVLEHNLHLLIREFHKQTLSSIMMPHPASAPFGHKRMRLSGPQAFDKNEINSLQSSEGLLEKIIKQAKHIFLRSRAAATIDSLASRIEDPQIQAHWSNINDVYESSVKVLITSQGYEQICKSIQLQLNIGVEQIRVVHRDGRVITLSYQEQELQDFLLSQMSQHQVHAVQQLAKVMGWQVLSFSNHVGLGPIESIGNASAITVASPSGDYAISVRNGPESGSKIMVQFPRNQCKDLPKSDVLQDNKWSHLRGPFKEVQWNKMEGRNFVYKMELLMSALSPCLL
Chain of UniProt P46734 (P46734 whole entry, looked up): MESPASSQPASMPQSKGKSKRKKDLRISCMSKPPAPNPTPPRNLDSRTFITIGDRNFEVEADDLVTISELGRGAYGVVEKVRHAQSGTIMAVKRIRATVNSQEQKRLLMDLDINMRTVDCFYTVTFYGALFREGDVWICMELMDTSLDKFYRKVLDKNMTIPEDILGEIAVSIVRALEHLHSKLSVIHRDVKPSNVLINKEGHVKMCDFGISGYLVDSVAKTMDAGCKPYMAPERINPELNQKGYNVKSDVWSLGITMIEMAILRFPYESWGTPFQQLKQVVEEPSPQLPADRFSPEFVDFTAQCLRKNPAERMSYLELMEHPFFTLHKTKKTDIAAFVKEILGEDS
Chain of UniProt Q86V48 (Q86V48 whole entry, looked up): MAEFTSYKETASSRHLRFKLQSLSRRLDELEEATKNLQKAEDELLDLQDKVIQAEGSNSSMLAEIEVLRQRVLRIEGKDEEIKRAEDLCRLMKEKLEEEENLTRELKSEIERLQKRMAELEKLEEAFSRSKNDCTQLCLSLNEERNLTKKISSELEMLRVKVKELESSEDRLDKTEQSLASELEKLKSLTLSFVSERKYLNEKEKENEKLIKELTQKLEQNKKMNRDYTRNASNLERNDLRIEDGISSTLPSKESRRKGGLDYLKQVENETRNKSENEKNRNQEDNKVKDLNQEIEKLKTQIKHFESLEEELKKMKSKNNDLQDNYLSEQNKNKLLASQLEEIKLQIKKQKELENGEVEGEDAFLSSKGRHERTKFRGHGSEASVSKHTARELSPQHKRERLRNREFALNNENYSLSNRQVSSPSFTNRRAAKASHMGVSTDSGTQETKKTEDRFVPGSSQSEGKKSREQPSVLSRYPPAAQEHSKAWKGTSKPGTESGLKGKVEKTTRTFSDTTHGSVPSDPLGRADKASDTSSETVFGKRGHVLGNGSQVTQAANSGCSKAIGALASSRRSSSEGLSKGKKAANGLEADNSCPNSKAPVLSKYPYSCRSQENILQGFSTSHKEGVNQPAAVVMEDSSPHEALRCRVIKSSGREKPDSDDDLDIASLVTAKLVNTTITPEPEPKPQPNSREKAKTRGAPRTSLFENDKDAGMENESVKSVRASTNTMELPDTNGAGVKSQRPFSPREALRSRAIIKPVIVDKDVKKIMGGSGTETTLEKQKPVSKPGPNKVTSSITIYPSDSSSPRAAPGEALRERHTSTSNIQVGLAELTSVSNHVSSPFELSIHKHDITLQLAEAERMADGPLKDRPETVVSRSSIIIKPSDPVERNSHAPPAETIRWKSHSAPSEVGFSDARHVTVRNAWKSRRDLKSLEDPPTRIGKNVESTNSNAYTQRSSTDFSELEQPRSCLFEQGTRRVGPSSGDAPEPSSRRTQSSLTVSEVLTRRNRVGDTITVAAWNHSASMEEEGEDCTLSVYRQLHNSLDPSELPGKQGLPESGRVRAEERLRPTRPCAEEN
Chain of UniProt P22692 (P22692 whole entry, looked up): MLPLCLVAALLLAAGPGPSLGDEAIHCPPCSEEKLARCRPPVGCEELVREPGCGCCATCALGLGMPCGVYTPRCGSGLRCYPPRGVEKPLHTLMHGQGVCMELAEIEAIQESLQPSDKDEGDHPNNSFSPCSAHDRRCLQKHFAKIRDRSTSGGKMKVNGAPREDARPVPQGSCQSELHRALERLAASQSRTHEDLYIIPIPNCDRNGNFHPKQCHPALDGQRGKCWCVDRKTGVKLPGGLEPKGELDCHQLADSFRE
Chain of UniProt Q14680 (Q14680 whole entry, looked up): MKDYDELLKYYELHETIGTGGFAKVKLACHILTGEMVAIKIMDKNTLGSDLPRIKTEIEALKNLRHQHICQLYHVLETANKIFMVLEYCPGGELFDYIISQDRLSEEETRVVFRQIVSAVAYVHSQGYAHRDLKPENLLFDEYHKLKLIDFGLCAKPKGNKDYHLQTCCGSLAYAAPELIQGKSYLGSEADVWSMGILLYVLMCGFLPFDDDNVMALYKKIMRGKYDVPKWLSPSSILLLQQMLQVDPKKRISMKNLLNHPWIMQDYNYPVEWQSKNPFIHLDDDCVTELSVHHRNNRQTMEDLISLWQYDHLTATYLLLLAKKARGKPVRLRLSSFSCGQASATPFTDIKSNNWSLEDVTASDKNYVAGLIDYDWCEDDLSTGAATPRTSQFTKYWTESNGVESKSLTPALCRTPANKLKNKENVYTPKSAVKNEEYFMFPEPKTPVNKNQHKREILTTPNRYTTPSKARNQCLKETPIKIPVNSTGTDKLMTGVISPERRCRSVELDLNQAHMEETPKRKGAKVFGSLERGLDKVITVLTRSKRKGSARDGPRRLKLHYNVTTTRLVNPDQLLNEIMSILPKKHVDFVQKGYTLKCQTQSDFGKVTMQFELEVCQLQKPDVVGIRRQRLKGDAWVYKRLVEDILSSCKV
Chain of UniProt O95372 (O95372 whole entry, looked up): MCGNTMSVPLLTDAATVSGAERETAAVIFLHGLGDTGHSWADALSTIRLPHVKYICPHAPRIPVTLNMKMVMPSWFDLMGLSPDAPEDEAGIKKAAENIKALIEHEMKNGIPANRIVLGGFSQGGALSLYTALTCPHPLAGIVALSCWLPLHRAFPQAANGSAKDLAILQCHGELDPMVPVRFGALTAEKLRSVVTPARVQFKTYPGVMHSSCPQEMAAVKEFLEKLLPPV
Chain of UniProt P08514 (P08514 whole entry, looked up): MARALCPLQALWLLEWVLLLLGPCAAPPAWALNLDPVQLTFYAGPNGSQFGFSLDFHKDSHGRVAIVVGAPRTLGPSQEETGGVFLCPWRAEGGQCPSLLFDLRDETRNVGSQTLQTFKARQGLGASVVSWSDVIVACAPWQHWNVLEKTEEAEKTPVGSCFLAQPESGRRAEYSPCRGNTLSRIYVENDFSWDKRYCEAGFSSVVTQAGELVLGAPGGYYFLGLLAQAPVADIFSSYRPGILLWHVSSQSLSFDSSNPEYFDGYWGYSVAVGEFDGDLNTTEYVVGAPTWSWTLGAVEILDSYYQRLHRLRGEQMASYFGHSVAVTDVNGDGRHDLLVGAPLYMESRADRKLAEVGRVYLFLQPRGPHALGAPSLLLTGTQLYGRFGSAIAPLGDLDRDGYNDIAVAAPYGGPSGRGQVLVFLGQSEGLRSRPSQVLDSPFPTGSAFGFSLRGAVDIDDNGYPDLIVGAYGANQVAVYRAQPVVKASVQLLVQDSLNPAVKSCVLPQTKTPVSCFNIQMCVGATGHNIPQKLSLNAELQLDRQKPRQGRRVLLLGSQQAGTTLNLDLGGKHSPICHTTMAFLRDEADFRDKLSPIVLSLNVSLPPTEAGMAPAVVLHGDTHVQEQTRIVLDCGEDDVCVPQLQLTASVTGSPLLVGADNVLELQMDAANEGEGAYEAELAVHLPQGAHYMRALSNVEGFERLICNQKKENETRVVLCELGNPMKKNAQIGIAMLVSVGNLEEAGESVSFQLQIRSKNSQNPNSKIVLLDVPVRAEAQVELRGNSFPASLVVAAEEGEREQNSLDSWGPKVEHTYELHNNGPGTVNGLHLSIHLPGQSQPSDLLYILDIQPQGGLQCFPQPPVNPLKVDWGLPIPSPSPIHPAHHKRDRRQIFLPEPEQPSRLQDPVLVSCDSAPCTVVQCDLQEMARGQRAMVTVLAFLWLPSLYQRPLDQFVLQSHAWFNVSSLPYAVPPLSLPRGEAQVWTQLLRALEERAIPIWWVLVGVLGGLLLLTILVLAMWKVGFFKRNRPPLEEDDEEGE
Chain of UniProt P18065 (P18065 whole entry, looked up): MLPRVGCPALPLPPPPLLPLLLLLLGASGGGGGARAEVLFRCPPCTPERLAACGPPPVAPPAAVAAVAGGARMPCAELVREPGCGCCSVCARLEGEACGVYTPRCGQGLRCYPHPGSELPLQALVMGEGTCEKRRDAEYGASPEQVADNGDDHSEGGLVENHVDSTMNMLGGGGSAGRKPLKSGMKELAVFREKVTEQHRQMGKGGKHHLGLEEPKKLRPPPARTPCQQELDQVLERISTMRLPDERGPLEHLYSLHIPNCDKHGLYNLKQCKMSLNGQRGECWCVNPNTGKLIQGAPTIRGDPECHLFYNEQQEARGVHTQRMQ

Target | log2 fold change [1] | log2 fold change (crizotinib) | log2 fold change [2] | log2 fold change [3] | log2 fold change (duvelisib) | log2 fold change (gandotinib) | log2 fold change (tozasertib) | log2 fold change [4] | log2 fold change (doramapimod) | log2 fold change (ispinesib) | log2 fold change (bafetinib) | log2 fold change [5] | log2 fold change (nilotinib) | log2 fold change [6] | log2 fold change (dasatinib) | log2 fold change [7] | log2 fold change [8] | log2 fold change [9] | log2 fold change (tipifarnib) | log2 fold change (mubritinib)
MAPRE3 (UniProt Q9UPY8) | -0.011 | 0.004 | 0.092 | -0.085 | 0.02 | -0.098 | 0.037 | 0.006 | -0.042 | 0.02 | -0.037 | 0.038 | -0.012 | -0.038 | -0.042 | 0.021 | -0.041 | 0.061 | -0.037 | 0.027
MCL1 (UniProt Q07820) | -0.079 | 0.043 | -0.158 | -0.006 | 0.052 | 0.042 | -0.056 | 0.01 | 0.109 | -0.441 | -0.181 | -0.017 | 0.015 | -0.053 | 0.068 | -0.079 | -0.021 | -0.158 | 0.109 | 0.001
LYPLA2 (UniProt O95372) | -0.028 | 0.005 | 0.299 | -0.08 | 0.189 | -0.094 | 0.056 | 0.066 | 0.016 | 0.172 | 0.139 | 0.007 | 0.13 | -0.042 | 0 | -0.026 | 0.175 | 0.298 | -0.054 | 0.013
METTL18 (UniProt O95568) | 0.003 | -0.043 | 0.053 | -0.012 | 0.004 | -0.045 | -0.115 | 0.012 | -0.001 | 0.004 | -0.091 | -0.049 | -0.092 | 0.028 | 0.054 | -0.023 | -0.022 | -0.087 | 0.019 | 0.036
MED17 (UniProt Q9NVC6) | -0.02 | -0.004 | 0.028 | 0.119 | -0.067 | 0.007 | -0.042 | 0.109 | 0.022 | -0.049 | – | -0.033 | 0.069 | 0.079 | -0.152 | -0.108 | -0.033 | -0.069 | 0.077 | 0.015
MAP2K2 (UniProt P36507) | 0.013 | -0.055 | 0.069 | -0.052 | 0.02 | -0.069 | -0.041 | -0.01 | -0.038 | -0.058 | -0.081 | 0.007 | -0.003 | -0.154 | -0.092 | -0.018 | 0.023 | 0.098 | 0.015 | 0.017
LMNA (UniProt P02545) | -0.054 | 0.064 | 0.102 | -0.231 (active) | -0.013 | -0.098 | 0.069 | -0.035 | 0.018 | 0.214 (active) | -0.011 | -0.025 | 0.065 | -0.116 | 0.097 | -0.179 | -0.04 | -0.043 | 0.064 | -0.069
MAP2K7 isoform 4 (UniProt O14733) | 0.017 | -0.112 | 0.003 | -0.003 | 0.018 | -0.055 | -0.057 | -0.038 | 0 | -0.051 | -0.086 | 0 | -0.035 | 0.025 | -0.075 | -0.039 | -0.006 | 0.02 | 0.027 | -0.018
IGFBP4 (UniProt P22692) | -0.066 | 0.064 | 0.022 | -0.114 | 0.02 | -0.229 | -0.021 | -0.007 | 0 | -0.233 | -0.126 | -0.173 | 0.077 | -0.06 | 0.14 | -0.007 | 0.116 | -0.102 | 0.033 | -0.15
ILF2 (UniProt Q12905) | -0.168 | -0.164 | -0.153 | 0.206 | -0.126 | 0.07 | -0.024 | 0.022 | 0.063 | 0.038 | 0.093 | -0.012 | -0.011 | 0.251 | 0.121 | 0.3 | -0.151 | -0.084 | 0.006 | -0.071
LUZP1 (UniProt Q86V48) | 0.183 | -0.259 | -0.265 | 0.191 | -0.009 | 0.058 | 0.196 | 0.206 | 0.017 | -0.138 | -0.075 | -0.028 | -0.086 | -0.35 | 0.106 | 0.21 | -0.129 | -0.104 | 0.186 | -0.055
MAP2K3 isoform 3 (UniProt P46734) | 0.054 | -0.049 | -0.068 | 0.043 | 0.091 | -0.001 | 0.005 | -0.007 | 0.012 | -0.02 | -0.071 | 0.096 | -0.019 | 0.021 | -0.04 | -0.049 | 0.005 | -0.083 | 0.08 | -0.145
MELK (UniProt Q14680) | 0.109 | -0.128 | -0.099 | 0.054 | -0.063 | -0.046 | -0.087 | -0.047 | -0.011 | – | -0.06 | 0.086 | 0.033 | -1.04 (active) | -0.149 | 0.14 | -0.092 | – | 0.097 | –
KDM1A isoform 2 (UniProt O60341) | -0.047 | -0.036 | 0.018 | -0.011 | 0.025 | 0.014 | 0.049 | 0.061 | -0.028 | -0.057 | 0.007 | 0.014 | -0.078 | -0.059 | -0.07 | -0.001 | -0.002 | -0.011 | -0.108 | 0.095
IGFBP2 (UniProt P18065) | -0.205 | -0.297 | -0.051 | -0.189 | 0.173 | -0.475 | -0.083 | 0.026 | -0.305 | -0.482 | -0.512 | 0.026 | -0.034 | 0.142 | -0.1 | 0.17 | 0.17 | -0.095 | -0.1 | -0.135
ITGA2B (UniProt P08514) | -0.076 | -0.068 | -0.077 | 0.045 | -0.11 | 0.283 | 0.15 | 0 | 0.031 | -0.088 | – | 0.256 | -0.04 | -0.013 | 0.012 | -0.151 | -0.122 | -0.051 | 0.073 | –
